Assay outcomes: PubChem, National Center for Advancing Translational Sciences (NCATS)
Tau fil binding = qHTS Assay for Tau Filament Binding; Microtubule-associated protein tau (Homo sapiens), P10636; recombinant tau filaments, thioflavin S fluorescence, 15 h; filaments grown with octadecylsulfate alongside compound; Potency, µM (doses to about 57.1 µM); 2% of 71,000 active; AID 596, 2007;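 note: actives lower thioflavin S fluorescence by blocking filaments or displacing dye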
Target sequence (P10636 whole entry, looked up): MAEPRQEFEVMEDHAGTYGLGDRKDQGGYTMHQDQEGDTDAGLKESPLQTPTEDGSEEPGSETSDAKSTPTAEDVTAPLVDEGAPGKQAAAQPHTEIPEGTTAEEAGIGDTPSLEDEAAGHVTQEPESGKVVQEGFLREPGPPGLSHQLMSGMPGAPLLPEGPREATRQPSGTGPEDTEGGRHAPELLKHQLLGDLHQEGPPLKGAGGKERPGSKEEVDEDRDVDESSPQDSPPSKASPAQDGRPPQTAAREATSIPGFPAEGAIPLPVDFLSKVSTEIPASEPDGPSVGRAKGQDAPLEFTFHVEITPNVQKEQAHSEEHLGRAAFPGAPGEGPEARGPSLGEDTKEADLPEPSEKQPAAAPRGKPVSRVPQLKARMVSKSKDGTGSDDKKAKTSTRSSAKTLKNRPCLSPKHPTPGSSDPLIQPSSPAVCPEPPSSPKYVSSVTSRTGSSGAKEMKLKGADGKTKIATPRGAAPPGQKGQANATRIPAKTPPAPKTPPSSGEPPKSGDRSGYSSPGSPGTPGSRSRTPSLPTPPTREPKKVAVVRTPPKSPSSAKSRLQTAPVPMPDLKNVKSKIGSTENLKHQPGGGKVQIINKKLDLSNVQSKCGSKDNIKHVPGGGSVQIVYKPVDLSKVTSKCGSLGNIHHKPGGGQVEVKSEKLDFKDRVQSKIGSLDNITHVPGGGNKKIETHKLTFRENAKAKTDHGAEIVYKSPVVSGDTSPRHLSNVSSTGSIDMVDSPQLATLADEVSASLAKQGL
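His-tagged recombinant human tau (exons 2, 3 and 10 included), 1 uM, was induced to fibrillize by 30 uM sodium octadecylsulfate with compound present. After 15 h at 37 C, thioflavine S fluorescence (ex 450, em 510 nm) was read.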
DNA Pol III inh = qHTS Assay for Inhibitors of DNA Polymerase III Holoenzyme System | reconstituted DNA polymerase III holoenzyme replication, biochemical | Potency, µM (top dose mostly 57.1 µM) | 0.25% of 71,000 active | AID 603, 2007
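Reconstituted *E. coli* holoenzyme (0.35 nM Pol III, 1 nM beta, 154 nM SSB, 2 nM primase) was preincubated with compound for 15 min at RT. Synthesis on 1.4 nM ssM13Gori ran 35 min, then was stopped with PicoGreen/EDTA and read as dsDNA fluorescence.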
YjeE inh = qHTS Assay for Inhibitors of YjeE. tRNA threonylcarbamoyladenosine biosynthesis protein TsaE (Escherichia coli (strain …. purified YjeE enzyme, qHTS inhibition assay. Potency, µM. 0.05% of 71,000 active. AID 605, 2007
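Purified YjeE (10 uM) with BODIPY Texas Red-labeled ADP probe (2 uM); compounds pin-transferred, 15 min at room temperature. Binding inhibition read as decreased fluorescence polarization; ADP titration as control.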
ALOX15 inhib = qHTS Assay for Inhibitors of 15-hLO (15-human lipoxygenase). purified 15hLO-1, xylenol orange hydroperoxide absorbance. Potency, µM (doses to about 57.1 µM), most hits filed as inhibitors. 1.4% of 74,000 active. AID 887, 2007; note: nearly all actives have a fitted effect of over 55% in size
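Compounds were preincubated 15 min at room temperature with 40 nM purified human enzyme (25 mM Hepes pH 7.5, 0.01% Triton X-100); 50 uM arachidonic acid reacted 6 min. Fe-xylenol orange detection, 30 min, absorbance ratio 573/405 nm.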
BRCT PPI green = qHTS Assay for Inhibitors of BRCT-Phosphoprotein Interaction (Green Fluorophore) | AID 875, 2007 | Potency, µM (doses to about 76.9 µM), usual class: inhibitors | BRCA1 BRCT-phosphopeptide binding, green fluorescence polarization | 0.05% of 75,000 active
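Fluorescence polarization: His-tagged BRCT (~35 kDa BRCA1 C-terminus, 250 nM) bound to 100 nM fluorescein-labeled phosphorylated 10-aa BACH1 peptide, pH 7.3 phosphate buffer with DTT and Tween 20. Compounds incubated 12 min at room temperature; inhibition read as lowered polarization.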
BRCT inh red = qHTS Assay for Inhibitors of BRCT-Phosphoprotein Interaction (Red Fluorophore). AID 892, 2007. 0.03% of 75,000 active. Potency, µM (doses to about 76.9 µM), actives largely listed as inhibitors. BRCT-phosphopeptide binding, red fluorescence polarization. Breast cancer type 1 susceptibility protein (Homo sapiens), P38398
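Fluorescence polarization: 100 nM His-tagged BRCA1 BRCT with 100 nM TAMRA-labelled phospho-BACH1 decapeptide, phosphate buffer pH 7.3 with 150 mM NaCl, DTT, 0.01% Tween 20; 12 min RT. Binding inhibition seen as FP decrease.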
Each line names hits and unclear results; the compound was inactive in the other large screens; ! = a repeat was not active. Most compounds without a hit are left out; they make up all but 3.3% or so of the library. Calls come from the whole dose curve; as a rule, active = well fitted curve in the direction sought with a large enough effect; inconclusive = small, poorly fitted or top-dose-only effect, or another doubt; inactive = no such curve, though single readings can be large; an effect the other way counts as inactive or inconclusive.

CCCCCCn1c(N)c(C(=O)NCCN2CCOCC2)c2nc3ccccc3nc21	ALOX15 inhib 15.8µM
CCC1C(=O)OCC1Cc1cncn1C (stereo not given)	Tau fil binding 39.8µM
CNc1ccc2oc(C[C@H]3O[C@]4(CC[C@H]3C)O[C@H]([C@H](C)C(=O)c3ccc[nH]3)[C@H](C)C[C@H]4C)nc2c1C(=O)O	Tau fil binding 39.8µM
C[C@@]12CC[C@H]3[C@@H](CC[C@@H]4C[C@H](O)CC[C@]43C)[C@H]1CC[C@H]2O	none
COc1cc2c3cc1Oc1c(O)c(OC)cc4c1[C@@H](Cc1ccc(cc1)Oc1cc(ccc1O)C[C@H]3N(C)CC2)N(C)CC4	none
N[C@@H](Cc1cc(O)c(O)cc1O)C(=O)O	Tau fil binding 25.1µM, DNA Pol III inh 0.398µM, ALOX15 inhib inconclusive, BRCT PPI green inconclusive, BRCT inh red inconclusive
Cc1ccc(N=C=O)cc1N=C=O	none
CC1=NCCc2c1[nH]c1cc(O)ccc21	BRCT PPI green 31.6µM!
CCCCCCCCCCCCCC(=O)O[C@H]1[C@@H](C)[C@@]2(O)[C@@H](C=C(CO)C[C@]3(O)C(=O)C(C)=C[C@@H]23)C2C(C)(C)[C@]21OC(C)=O (stereo not given in full)	none
O=C(Nc1ccc([As](=O)(O)O)cc1)Nc1cccc(Cl)c1Cl	none
N[C@H](Cc1c[nH]c2ccccc12)P(=O)(O)O	none
N[C@H](Cc1ccc(N(CCCl)CCCl)cc1)C(=O)O	none
CC[C@H](CO)NC(=O)[C@H]1C=C2c3cccc4[nH]cc(c34)C[C@H]2N(C)C1	none (no result: ALOX15 inhib, BRCT PPI green, BRCT inh red)
CCCN1CCO[C@@H]2c3cc(O)ccc3OC[C@@H]21	Tau fil binding 39.8µM, ALOX15 inhib inconclusive
CN1C[C@@H](CNC(=O)OCc2ccccc2)C[C@H]2c3cccc4c3c(cn4C)C[C@@H]21	none (no result: ALOX15 inhib, BRCT PPI green, BRCT inh red)
O=C(O)c1ccccc1-c1c2cc(Br)c(=O)cc-2oc2[c]([Hg])c(O)c(Br)cc12	ALOX15 inhib 0.251µM, BRCT PPI green 0.794µM, BRCT inh red 1.58µM
CC1=NN(c2ccccc2)C(=O)[C@@H]1N=Nc1ccc([As](=O)(O)O)c(O)c1	Tau fil binding 3.16µM
Cc1ccc(NC(=[OH+])c2cc3ccccc3cc2O)c(C)c1.Cc1ccc(NC(=[OH+])c2cc3ccccc3cc2O)c(C)c1.[Ni]	ALOX15 inhib 3.98µM
Nc1ccc(N2CCN(Cc3ccccc3Cl)CC2)c(Cl)c1	Tau fil binding 25.1µM
COc1cc2c(cc1OC)-c1c(O)c(OC)cc3c1[C@@H](C2)N(C)CC3	Tau fil binding 31.6µM (no result: ALOX15 inhib, BRCT PPI green, BRCT inh red)
CCCCCCCCCCCCCCCC[n+]1ccccc1	YjeE inh inconclusive
Cc1cc(N=Nc2ccccc2C)ccc1N	Tau fil binding 7.94µM
Cc1o[nH]c(=O)c1C[C@H](N)C(=O)O	Tau fil binding 31.6µM!
O=C(O)CN1CCN(CC(=O)O)CC(=O)[O][Hg][O]C(=O)C1	ALOX15 inhib 0.159µM
CCCCCCC[n+]1ccc(-c2cc[n+](CCCCCCC)cc2)cc1	Tau fil binding 15.8µM
[O]=[Cr](=[O])([OH])[O][Cr](=[O])(=[O])[OH]	Tau fil binding 1.26µM!, DNA Pol III inh 5.01µM!
CN1CCC[C@@H]1c1cccnc1.O=C(O)c1ccccc1O.O=C([OH2+])c1ccccc1O.O=C([OH2+])c1ccccc1O.O=C([OH2+])c1ccccc1O.[Mn]	none
COc1cc2c(cc1OC)-c1c(O)c(OC)cc3c1[C@H](C2)N(C)CC3	ALOX15 inhib inconclusive (no result: Tau fil binding, DNA Pol III inh, YjeE inh)
CC(C)[C@H]1C(=O)N2CCC[C@@H]2[C@]2(O)O[C@@](NC(=O)[C@H]3C=C4c5cccc6[nH]cc(c56)C[C@H]4N(C)C3)(C(C)C)C(=O)N12	none (no result: ALOX15 inhib, BRCT PPI green, BRCT inh red)
O=C1C[C@@H]2OCC=C3CN4CC[C@]56c7ccccc7N1[C@H]5[C@@H]2[C@H]3C[C@@H]46	Tau fil binding inconclusive (no result: ALOX15 inhib, BRCT PPI green, BRCT inh red)
O=C(O)c1cccc(Cl)c1	none
N#CC(C#N)=Cc1cc(O)c(O)c(O)c1	ALOX15 inhib 7.94µM
N#C/C(=C\c1ccc(O)c(O)c1)C(N)=S	ALOX15 inhib 3.98µM
CCCC[N+]1(C)[C@@H]2CC(OC(=O)[C@@H](CO)c3ccccc3)C[C@H]1[C@H]1O[C@H]12 (stereo not given in full)	none
O=C(O)[C@H]1CCN1	none
O=[As](O)(O)c1ccc(N=Nc2ccc(O)cc2)cc1	Tau fil binding 3.16µM
C[C@@H](Cc1ccc2c(c1)OC(C(=O)O)(C(=O)O)O2)NC[C@H](O)c1cccc(Cl)c1	none
NC(=O)OCCSc1nnc(-c2cccc(C(N)=S)c2)o1	none
CCCCCn1c(N)c(C(=O)NCCN2CCOCC2)c2nc3ccccc3nc21	none
CN(C)CCCc1c[nH]c2ccccc12	none
COC[C@@H]1OC(=O)c2coc3c2[C@]1(C)C1=C(C3=O)[C@H]2CCC(=O)[C@]2(C)C[C@@H]1OC(C)=O	none (no result: ALOX15 inhib, BRCT PPI green, BRCT inh red)
CC1=C2[C@@H]3OC(=O)[C@H](C)[C@H]3CC[C@@]2(C)C=CC1=O	none (no result: ALOX15 inhib, BRCT PPI green, BRCT inh red)
O=C(OCC#CCSc1nnc(-c2ccccc2)o1)c1ccco1	ALOX15 inhib 25.1µM
N[C@]1(C(=O)O)CC[C@@H](C(=O)O)C1	none (no result: ALOX15 inhib, BRCT PPI green, BRCT inh red)
CN1CC[C@]2(C)c3cc(O)ccc3N(C)[C@@H]12	Tau fil binding 31.6µM!, ALOX15 inhib inconclusive
CC[C@H]1C(=O)OC[C@H]1Cc1cncn1C	ALOX15 inhib inconclusive
CN1CC=C(c2c[nH]c3ccccc23)CC1	ALOX15 inhib 0.631µM
O=C(O)c1cc[c]([Hg][Cl])cc1	ALOX15 inhib 1.58µM
C[C@@H]1[C@@H]2Cc3ccc(O)cc3[C@@]1(C)CCN2CC1CC1	none
NCCc1c[nH]c2ccccc12	none
Oc1ccccc1O	ALOX15 inhib 15.8µM
C[C@@H]1CC[C@@H]2N(C1)C[C@H]1[C@@](O)([C@H](O)C[C@]3(O)[C@H]4CC[C@H]5[C@]6(O)O[C@]4(C[C@]13O)[C@@]5(C)CC[C@@H]6O)[C@@]2(C)O	none
O=C(c1ccc2nc(-c3ccco3)c(-c3ccco3)nc2c1)N1CCC2(CC1)OCCO2	DNA Pol III inh inconclusive, ALOX15 inhib 3.98µM
CCCCc1ccc2[nH]cc(CCN)c2c1	Tau fil binding 15.8µM
O=[As](O)(O)c1ccc(N=Nc2ccc([As](=O)(O)O)cc2)cc1	none
CN1Cc2ccccc2[C@@H]2c3cccc4[nH]cc(c34)C[C@H]21	Tau fil binding 25.1µM, ALOX15 inhib inconclusive
